biological target: ScBbc1; assay: SPOT peptide array binding signal intensity (averaged, normalized) (arbitrary units (background-subtracted, floor 0; scale differs between SH3 domains)); higher = stronger binding of the SH3 domain to the peptide
Method in brief: (§1)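 Cellulose membranes carried synthetic 15-mer peptides with cysteines swapped for serines. These were incubated overnight at 4°C with 10 μg/ml of GST-fused SH3 domains from four yeast species in TBS-based blocking buffer. Binding signal, detected with anti-GST antibody and quantified in Genespotter, is the normalized, background-subtracted spot intensity averaged over replicates, in arbitrary units specific to each domain.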

Row | Binder | SPOT peptide array binding signal intensity
1 | PSRRDSLSIPRAVDA | 8.5

biological target: ScBem1-D1; assay: as above
Method in brief: as §1

Row | Binder | SPOT peptide array binding signal intensity
2 | PSRRDSLSIPRAVDA | 57

biological target: ScBzz1-D1; assay: as above
Method in brief: as §1

Row | Binder | SPOT peptide array binding signal intensity
3 | PSRRDSLSIPRAVDA | 22

biological target: ScBzz1-D2; assay: as above
Method in brief: as §1

Row | Binder | SPOT peptide array binding signal intensity
4 | PSRRDSLSIPRAVDA | 19

biological target: ScCyk3; assay: as above
Method in brief: as §1

Row | Binder | SPOT peptide array binding signal intensity
5 | PSRRDSLSIPRAVDA | 2

biological target: ScFus1; assay: as above
Method in brief: as §1

Row | Binder | SPOT peptide array binding signal intensity
6 | PSRRDSLSIPRAVDA | ≤ 0

biological target: ScHof1; assay: as above
Method in brief: as §1

Row | Binder | SPOT peptide array binding signal intensity
7 | PSRRDSLSIPRAVDA | ≤ 0

biological target: ScHse1; assay: as above
Method in brief: as §1

Row | Binder | SPOT peptide array binding signal intensity
8 | PSRRDSLSIPRAVDA | ≤ 0

biological target: ScLsb1; assay: as above
Method in brief: as §1

Row | Binder | SPOT peptide array binding signal intensity
9 | PSRRDSLSIPRAVDA | ≤ 0

biological target: ScLsb2; assay: as above
Method in brief: as §1

Row | Binder | SPOT peptide array binding signal intensity
10 | PSRRDSLSIPRAVDA | 3.5

biological target: ScLsb3; assay: as above
Method in brief: as §1

Row | Binder | SPOT peptide array binding signal intensity
11 | PSRRDSLSIPRAVDA | 4

biological target: ScLsb4; assay: as above
Method in brief: as §1

Row | Binder | SPOT peptide array binding signal intensity
12 | PSRRDSLSIPRAVDA | 11.5

biological target: ScMyo3; assay: as above
Method in brief: as §1

Row | Binder | SPOT peptide array binding signal intensity
13 | PSRRDSLSIPRAVDA | 0.5

biological target: ScMyo5; assay: as above
Method in brief: as §1

Row | Binder | SPOT peptide array binding signal intensity
14 | PSRRDSLSIPRAVDA | 4.5

biological target: ScNbp2; assay: as above
Method in brief: as §1

Row | Binder | SPOT peptide array binding signal intensity
15 | PSRRDSLSIPRAVDA | 1

biological target: ScPex13; assay: as above
Method in brief: as §1

Row | Binder | SPOT peptide array binding signal intensity
16 | PSRRDSLSIPRAVDA | 1

biological target: ScRvs167; assay: as above
Method in brief: as §1

Row | Binder | SPOT peptide array binding signal intensity
17 | PSRRDSLSIPRAVDA | ≤ 0

biological target: ScSho1; assay: as above
Method in brief: as §1

Row | Binder | SPOT peptide array binding signal intensity
18 | PSRRDSLSIPRAVDA | 14

biological target: ScSla1-D1-D2; assay: as above
Method in brief: as §1

Row | Binder | SPOT peptide array binding signal intensity
19 | PSRRDSLSIPRAVDA | ≤ 0

biological target: ScSla1-D3; assay: as above
Method in brief: as §1

Row | Binder | SPOT peptide array binding signal intensity
20 | PSRRDSLSIPRAVDA | 22.2

biological target: SpAbp1-D1; assay: as above
Method in brief: as §1

Row | Binder | SPOT peptide array binding signal intensity
21 | PSRRDSLSIPRAVDA | 8

biological target: SpBbc1; assay: as above
Method in brief: as §1

Row | Binder | SPOT peptide array binding signal intensity
22 | PSRRDSLSIPRAVDA | 3

biological target: SpBzz1-D1; assay: as above
Method in brief: as §1

Row | Binder | SPOT peptide array binding signal intensity
23 | PSRRDSLSIPRAVDA | 116

biological target: SpBzz1-D2; assay: as above
Method in brief: as §1

Row | Binder | SPOT peptide array binding signal intensity
24 | PSRRDSLSIPRAVDA | 1.5

biological target: SpCyk3; assay: as above
Method in brief: as §1

Row | Binder | SPOT peptide array binding signal intensity
25 | PSRRDSLSIPRAVDA | 3.5

biological target: SpHof1; assay: as above
Method in brief: as §1

Row | Binder | SPOT peptide array binding signal intensity
26 | PSRRDSLSIPRAVDA | 1.25

biological target: SpHof1-2; assay: as above
Method in brief: as §1

Row | Binder | SPOT peptide array binding signal intensity
27 | PSRRDSLSIPRAVDA | 0.5

biological target: SpHof1-3; assay: as above
Method in brief: as §1

Row | Binder | SPOT peptide array binding signal intensity
28 | PSRRDSLSIPRAVDA | 1

biological target: SpHse1; assay: as above
Method in brief: as §1

Row | Binder | SPOT peptide array binding signal intensity
29 | PSRRDSLSIPRAVDA | 21.2

biological target: SpLsb1; assay: as above
Method in brief: as §1

Row | Binder | SPOT peptide array binding signal intensity
30 | PSRRDSLSIPRAVDA | ≤ 0

biological target: SpLsb4; assay: as above
Method in brief: as §1

Row | Binder | SPOT peptide array binding signal intensity
31 | PSRRDSLSIPRAVDA | ≤ 0

biological target: SpMyo1; assay: as above
Method in brief: as §1

Row | Binder | SPOT peptide array binding signal intensity
32 | PSRRDSLSIPRAVDA | ≤ 0

biological target: SpNbp2; assay: as above
Method in brief: as §1

Row | Binder | SPOT peptide array binding signal intensity
33 | PSRRDSLSIPRAVDA | ≤ 0

biological target: SpPex13; assay: as above
Method in brief: as §1

Row | Binder | SPOT peptide array binding signal intensity
34 | PSRRDSLSIPRAVDA | ≤ 0

biological target: SpRvs167; assay: as above
Method in brief: as §1

Row | Binder | SPOT peptide array binding signal intensity
35 | PSRRDSLSIPRAVDA | 1.33

biological target: SpSla1-D1-D2; assay: as above
Method in brief: as §1

Row | Binder | SPOT peptide array binding signal intensity
36 | PSRRDSLSIPRAVDA | 2

biological target: SpSla1-D3; assay: as above
Method in brief: as §1

Row | Binder | SPOT peptide array binding signal intensity
37 | PSRRDSLSIPRAVDA | 1

From the supplement of paper PMC4466140
